Only some compounds are listed: those with a hit (about 4.5% of all), similar ones and a draw of the others.
697 NFkB inh – lowers PMA/ionomycin-induced NF-kB signal in 697 B cells. 697 B-cell NF-kB luciferase reporter, 16 h. 330,000 compounds, 0.33% hits. AID 435022. inhibition, % at 4 µM; in the data active = inhibition above about 35%
aSyn 5UTR inh – 5' untranslated region of α-synuclein, MLPCN primary screen; 300,000 compounds, 0.82% hits; inhibition, % (tested at 7.5 µM); alpha-synuclein 5'UTR reporter, inhibitor activity; AID 1813; in the data active = inhibition above about 60%;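 note: H4 neuroglioblastoma cells stably carrying SNCA 5'UTR luciferase fusion; 0% = DMSO wells and 100% = positive control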
CSC inhib – cancer stem cell inhibition; inhibition, % at 7.5 µM; cancer stem cell-like cells viability, luminescence; 300,000 compounds, 1.1% hits; in the data active = inhibition above about 75%; tested in HMLE shEcad cells
Mdm2 MdmX PPI – human Mdm2/MdmX binding inhibition; 330,000 compounds, 3% hits; inhibition, % at 8 µM; O15151+Q00987; SaOS-2 split-luciferase Mdm2/MdmX complementation, luminescence;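 active = inhibition of at least 50% at 8 µM in the primary screen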
Target sequence (O15151 whole entry, looked up): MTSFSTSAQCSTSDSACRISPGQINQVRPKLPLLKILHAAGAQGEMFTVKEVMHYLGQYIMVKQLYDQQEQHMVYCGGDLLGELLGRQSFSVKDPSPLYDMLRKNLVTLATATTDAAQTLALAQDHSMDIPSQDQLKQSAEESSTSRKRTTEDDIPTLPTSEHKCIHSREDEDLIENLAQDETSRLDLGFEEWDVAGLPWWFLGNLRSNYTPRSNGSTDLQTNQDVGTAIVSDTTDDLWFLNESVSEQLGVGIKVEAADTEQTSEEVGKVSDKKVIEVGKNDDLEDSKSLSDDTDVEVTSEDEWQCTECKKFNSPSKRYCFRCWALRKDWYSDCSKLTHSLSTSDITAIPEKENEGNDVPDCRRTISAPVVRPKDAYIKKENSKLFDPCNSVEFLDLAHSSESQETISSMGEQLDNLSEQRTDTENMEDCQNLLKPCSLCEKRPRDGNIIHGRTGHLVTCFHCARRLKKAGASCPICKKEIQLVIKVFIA
Target sequence (Q00987 whole entry, looked up): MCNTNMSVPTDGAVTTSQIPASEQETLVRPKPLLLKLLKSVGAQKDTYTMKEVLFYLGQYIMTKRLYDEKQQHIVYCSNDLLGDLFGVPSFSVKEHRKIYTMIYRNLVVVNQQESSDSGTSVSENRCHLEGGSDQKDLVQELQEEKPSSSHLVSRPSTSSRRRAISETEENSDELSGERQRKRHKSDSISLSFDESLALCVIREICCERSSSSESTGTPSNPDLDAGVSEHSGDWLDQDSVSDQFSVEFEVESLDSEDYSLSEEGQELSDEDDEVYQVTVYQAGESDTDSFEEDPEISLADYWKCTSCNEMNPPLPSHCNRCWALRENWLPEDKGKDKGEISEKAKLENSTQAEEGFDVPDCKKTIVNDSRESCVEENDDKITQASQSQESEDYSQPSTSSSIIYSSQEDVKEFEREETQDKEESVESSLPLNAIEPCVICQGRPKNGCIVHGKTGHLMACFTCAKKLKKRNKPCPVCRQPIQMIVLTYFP
Jurkat NFkB inh – lowers PMA/ionomycin-induced NF-kB signal in Jurkat cells. 330,000 compounds, 0.53% hits. PMA/ionomycin-induced NF-kB luciferase reporter, luminescence. inhibition, % at 4 µM; in the data active = inhibition above about 50%
Gli-Sufu block – antagonists of Gli-Sufu signaling. Sufu-KO-LIGHT fibroblasts, Gli luciferase reporter luminescence. inhibition, % at 5 µM. 340,000 compounds, 0.74% hits;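 active = inhibition above about 55%, limit read from the data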;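 note: 0% = DMSO-treated cells and 100% = wells with medium but no cells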
Mdm2 MdmX conf – confirmation of human Mdm2/MdmX interaction inhibitors; shares compounds with Mdm2 MdmX PPI; inhibition, % at 8 µM; 10,000 compounds, 55% hits; Mdm2-MdmX binding, luminescent assay; in the data active = inhibition above about 40%
Full FLuc ctr – full-length luciferase inhibition in Mdm2/MdmX counter-screen | 6,200 compounds, 77% hits | SaOS-2 full-length luciferase counterscreen, luminescence | shares compounds with Mdm2 MdmX PPI | inhibition, % at 8 µM;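 active = mean inhibition at 8 µM reaching about 37%, which flags the compound as non-specific, limit read from the data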;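 note: p53-null SaOS-2 cells with luciferase driven by a doxycycline-inducible promoter; compound on cells about two nights before reading with doxycycline added after day one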
* marks the source's active call; other numbers are inactive results; ? = inconclusive; / = not tested or not shown.

SMILES | 697 NFkB inh | aSyn 5UTR inh | CSC inhib | Mdm2 MdmX PPI | Jurkat NFkB inh | Gli-Sufu block | Mdm2 MdmX conf | others
Cc1cccc(NC(=O)c2ccc(C3SCC(=O)N3CCc3ccccc3)cc2)c1 (stereo not drawn) | -21 | 42 | 0 | 54* | 15 | 1 | 25
Cn1c(=O)c2c(nc(SCC(=O)c3cccs3)n2Cc2ccc(F)cc2)n(C)c1=O | -69 | 29 | -13 | 16 | -15 | 8 | /
CCCCC(CCCC)=N/N=C/c1c(O)n(CC)c2cc(C3=NNC(=O)CC3)ccc12 | 18 | 0 | -17 | 58* | 11 | 7 | 9
COc1ccc(C2=NN(C(=O)COC(=O)c3ccc(S(C)(=O)=O)c([N+](=O)[O-])c3)C(c3ccco3)C2)cc1 (stereo not drawn) | -13 | / | 96* | 98* | 17 | 6 | 91* | Full FLuc ctr=52*
CN1C(=O)C(C)(C)c2cc(S(=O)(=O)N3CCCC(C(=O)Nc4ccc(Cl)cc4)C3)ccc21 (stereo not drawn) | -5 | -1 | -10 | 26 | 4 | 4 | /
CCN1C(=O)c2cccc3c(S(=O)(=O)Nc4ccccc4OC)ccc1c23 | 16 | -19 | / | 56* | 5 | 43 | 43* | Full FLuc ctr=79*
Cc1ccc(NC(=O)c2ccc(Nc3c([N+](=O)[O-])cc([N+](=O)[O-])cc3[N+](=O)[O-])cc2)cc1 | -65 | 31 | 41 | 79* | -18 | -7 | 8
CC(=O)OCCNc1cc(N2CCN(C)CC2)c2noc3c2c1C(=O)c1ccccc1-3 | / | / | / | / | / | 8 | /
COC(=O)C1C(=O)C2=C(CC1C)NC(=O)CC2c1ccccc1 (stereo not drawn) | 12 | -5 | -18 | 13 | -10 | -31 | /
COCCOC(=O)c1c(NC(=O)COC(=O)c2ccc(C)o2)sc(C(N)=O)c1C | 12 | / | -6 | -9 | 13 | -4 | /
COc1nc(N)c(C#N)c(-c2ccc(N(C)CCC#N)cc2)c1C#N | 20 | 20 | 23 | 73* | 19 | -6 | 47* | Full FLuc ctr=82*
COc1ccc(/C=C/C(=O)c2ccc([N+](=O)[O-])o2)cc1 | 1 | -62 | ? | 100* | 8 | -8 | 68* | Full FLuc ctr=42*
COc1ccc(/C(N)=N/OC(=O)C2CCC(=O)N2S(=O)(=O)c2ccc(C)cc2)cc1OC (stereo not drawn) | -6 | -6 | / | 74* | -12 | -8 | 55* | Full FLuc ctr=76*
COc1ccc(C(C(=O)NCC2CCCO2)N(Cc2cccs2)C(=O)c2snc(C(N)=O)c2N)cc1 (stereo not drawn) | 21 | 3 | 16 | 52* | 15 | 29 | 49* | Full FLuc ctr=88*
COc1ccc(N(Cc2nnc3n2CCCCC3)C(=O)Nc2ccccc2)cc1 | 16 | -20 | 5 | 9 | -6 | -18 | /
Cc1ccc(-c2nn(-c3ccccc3)cc2/C=C/C(=O)Nc2nccs2)cc1 | -6 | 14 | 15 | 72* | -14 | 15 | 43* | Full FLuc ctr=37*
COc1cc(C(=O)N/C(=C/c2ccc(F)cc2)C(=O)NC(C(=O)O)c2ccccc2)cc(OC)c1OC (stereo not drawn) | 4 | -13 | 4 | 6 | 5 | -5 | /
Cc1ccc(C(=O)Cn2nnc(-c3ccccc3)n2)cc1 | -2 | -47 | -3 | -2 | -2 | -4 | /
COc1ccc(/C=C/C(=O)c2ccccc2)cc1COc1ccc(F)cc1 | 16 | -33 | 29 | 9 | 6 | -10 | /
Cc1noc(C)c1C(=O)NNc1ccc(C(C)C)cc1 | -15 | 4 | 59 | -12 | 8 | 9 | /
CN1CCN(C2Cc3ccc(F)cc3Sc3cc(F)c(Cl)cc32)CC1 (stereo not drawn) | -30 | 102* | 101* | 65* | -14 | 5 | 41* | Full FLuc ctr=57*
CCN1CCN(Cc2ccc(NC(=O)c3ccc(C)c(NC(=O)C[C@@H]4NC(=O)[C@H](Cc5ccccc5)NC4=O)c3)cc2C(F)(F)F)CC1 | -2 | 3 | -23 | 10 | 4 | -1 | /
C=CCc1ccccc1OCC(=O)N/N=C/c1ccc(OC(C)=O)cc1OC(C)=O | -38 | 41 | 77* | 52* | 15 | -7 | 51* | Full FLuc ctr=37*
CC1CCC2(CC1)NC(=O)N(CC(=O)Nc1ccc(C(N)=O)cc1)C2=O (stereo not drawn) | -6 | / | -14 | 6 | 10 | 11 | /
Cc1ccc(S(=O)(=O)CCC(=O)NC2CCCC2)cc1 | 13 | -6 | -9 | 19 | 0 | 2 | /

Source: PubChem (several laboratories)
